Screens (PubChem)
An excerpt weighted towards active compounds, which were near 12% of everything screened.
JMJD2A Tudor inh: qHTS Assay for Inhibitors of JMJD2A-Tudor Domain; Lysine-specific demethylase 4A (Homo sapiens), O75164; AlphaScreen JMJD2A-Tudor / H3K4me3 peptide binding; Potency, µM (highest dose often 114 µM), for the others: at the top dose activity change, negative = inhibition, most hits filed as inhibitors; actives 4.4% (n = 390,000); also: % is scaled to controls: 0 for no effect and ±100 for the full control effect; nearly all actives have a fitted effect of over 50% in size
Sfp PPTase inh: qHTS Assay for Inhibitors of Bacillus subtilis Sfp phosphopantetheinyl transferase (PPTase); 4'-phosphopantetheinyl transferase ffp (Bacillus subtilis), Q9F4F7; Biochemical Sfp PPTase activity, qHTS; Potency, µM, without a hit: largest response in the series, negative = inhibition, hits mostly inhibitors; actives 3.5% (n = 310,000);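 also: the enzyme is Sfp with the accession as filed and its product quenches rhodamine fluorescence; 0% = enzyme reaction without inhibitor and -100% = no enzyme wells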
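Sfp 15 nM + cpd, 15 min RT; start w/ rhodamine-CoA 5 uM, BHQ-2-YbbR 12.5 uM (final); 50 mM Hepes pH 7.6, 10 mM MgCl2, 0.01% NP-40, 0.01% BSA; read 525/598 nm at 0 and 30 min.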
G9a block: qHTS Assay for Inhibitors of Histone Lysine Methyltransferase G9a; G9a H3K9 monomethylation, AlphaScreen, 2 h; Potency, µM (top dose mostly 102 µM), inactives show top-dose activity, negative = inhibition, hits mostly inhibitors; actives 8.8% (n = 350,000); AID 504332, 2011; also: % is scaled to controls: 0 for no effect and ±100 for the full control effect; nearly all actives have a fitted effect of over 75% in size
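Methyltransferase reactions run at room temperature for 2 h (20 nM enzyme, 500 nM biotin-H3K9 peptide, 20 uM SAM) after a 15 min compound preincubation; product detected by AlphaScreen beads and anti-H3K9me1 antibody.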
BAZ2B block: qHTS Assay for Inhibitors of BAZ2B; AlphaScreen BAZ2B-H3K14Ac peptide displacement; Potency, µM (titrated, usually from 114 µM), for inactives: at the top dose activity change, negative = inhibition, hits mostly inhibitors; actives 4.4% (n = 360,000); Bromodomain adjacent to zinc finger domain protein 2B (Homo sapiens), Q9UIF8; also: % is scaled to controls: 0 for no effect and ±100 for the full control effect; nearly all actives have a fitted effect of over 60% in size
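Protein-peptide AlphaScreen: BAZ2B 50 nM, b-H3K14Ac 50 nM, 1x PBS pH 7.4 + 0.01% Tween-20. Preincubation 30 min RT; cpd 30 min RT (top 110 uM); beads 20 min RT, light-protected.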
L3MBTL1 inh: qHTS Assay for the Inhibitors of L3MBTL1 | actives 0.66% (n = 230,000) | Potency, µM (top dose mostly 57.1 µM), inactives show top-dose activity, negative = inhibition, hits mostly inhibitors | AlphaScreen L3MBTL1–H3K9me1 peptide binding; also: % is scaled to controls: 0 for no effect and ±100 for the full control effect; nearly all actives have a fitted effect of over 60% in size
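Displacement of a biotinylated histone H3(1-15) peptide monomethylated at Lys9 (75 nM) from L3MBTL1 (50 nM) was measured by AlphaScreen after a 30 min room-temperature compound incubation; cefsulodin titration served as intraplate control.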
HP1b binding inh: HTS for Inhibitors of HP1-beta Chromodomain Interactions with Methylated Histone Tails; Chromobox protein homolog 1 (Homo sapiens), P83916; AlphaScreen HP1-beta / biotin-H3K9me3 peptide binding; Potency, µM (highest dose often 114 µM), for inactives: at the highest dose activity change, negative = inhibition, most hits filed as inhibitors; actives 0.56% (n = 390,000); also: nearly all actives have a fitted effect of over 70% in size
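AlphaScreen: HP1-beta (50 nM) preformed 30 min with biotin-H3(1-18)K9me3 peptide (50 nM) in PBS pH 7.4, 0.01% Tween-20. Compound added for 30 min at RT, then streptavidin donor/nickel chelate acceptor beads (10 ug/mL) for 30 min.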
Starred values were filed as active, the others as inactive; ! = a repeat was not active; [ ] = dose if it differs, or a comment. Calls follow the shape of the dose curve; as a rule, active = well fitted curve in the direction sought with a large enough effect; inconclusive = small, poorly fitted or top-dose-only effect, or another doubt; inactive = no such curve, though single readings can be large; an effect the other way counts as inactive or inconclusive. Potency is read from the fitted curve at half-maximal effect.

What do the screens show for `COc1ccc(-c2nc3c(n2O)CCc2c-3no[n+]2[O-])cc1`?
JMJD2A Tudor inh: -11%[11.4 µM]; Sfp PPTase inh: 14%; G9a block: 50µM*; BAZ2B block: -32%; HP1b binding inh: -4%

Results for Cc1ccc(S(=O)(=O)N2CCC(C(=O)N[C@H](C(=O)NC3CCS(=O)(=O)C3)C(C)C)CC2)cc1 (some centres not stated) ?
JMJD2A Tudor inh: -4%; Sfp PPTase inh: -3%; G9a block: -40%[12.7 µM]; BAZ2B block: -5%; L3MBTL1 inh: -6%; HP1b binding inh: 52%

How did Cc1cc(S(=O)(=O)Nc2ccc(-c3ccc(N4CCCCC4)nn3)cc2)c(C)cc1Cl do in these assays?
JMJD2A Tudor inh: -20%; G9a block: -21%[59 µM]; BAZ2B block: inconclusive; HP1b binding inh: inconclusive

What do the screens show for `C#CCOCCOCCOCCNc1nc(N2CCN(C(=O)[C@H]([C@@H](C)CC)n3cc(CCCCN)nn3)CC2)nc(N2CCN(C(=O)[C@H](CCCCN)n3cc(CC(C)O)nn3)CC2)n1` (some centres not stated)?
JMJD2A Tudor inh: -34%; G9a block: -37%[2.33 µM]; BAZ2B block: inconclusive; L3MBTL1 inh: 3%; HP1b binding inh: 23%

How did Nc1ccc(Oc2ccc(Br)cc2)cc1 do in these assays?
JMJD2A Tudor inh: inconclusive; Sfp PPTase inh: 31%; G9a block: -10%[59 µM]; BAZ2B block: 40µM*; L3MBTL1 inh: -18%; HP1b binding inh: inconclusive

What do the screens show for `Cc1cc(C)c(Cn2c(C)c(CNCCCc3ccccc3)c(C(=O)O)c2C)c(C)c1`?
JMJD2A Tudor inh: -33%; G9a block: 2%[59 µM]; BAZ2B block: -21%; HP1b binding inh: 14%

Results for O=C(C(c1ccccc1)c1ccccc1)N1CCN(CCN2C(=O)c3cccc4cccc(c34)C2=O)CC1 ?
JMJD2A Tudor inh: inconclusive; Sfp PPTase inh: 5%; G9a block: -14%; BAZ2B block: -24%; L3MBTL1 inh: 0%; HP1b binding inh: -4%

How did COc1ccc(Cl)cc1NC(=O)c1c(NCc2sccc2C)sc2c1CCCC2 do in these assays?
JMJD2A Tudor inh: 50µM*; G9a block: 2.8µM*; BAZ2B block: 45µM*; HP1b binding inh: inconclusive

What do the screens show for `S=C1SCN(Cc2cccnc2)CN1Cc1ccccc1`?
JMJD2A Tudor inh: -5%; Sfp PPTase inh: -20%; G9a block: 1%; BAZ2B block: -28%; HP1b binding inh: 24%

What do the screens show for `CC1=C(/C=C/C(C)=C\C=C\C(C)=C\C(=O)O)C(C)(C)CCC1`?
Sfp PPTase inh: 13%; G9a block: 22µM*!

How did Cn1c(SCC(=O)N2CCN(c3ccccc3)CC2)nnc1-c1ccco1 do in these assays?
JMJD2A Tudor inh: -15%; Sfp PPTase inh: -8%; G9a block: 28%; BAZ2B block: -26%; L3MBTL1 inh: 1%; HP1b binding inh: 34%

What do the screens show for `COc1ccc(Cn2c(=S)[nH]c3ccccc32)cc1`?
JMJD2A Tudor inh: -23%; Sfp PPTase inh: -15%; G9a block: 1.8µM*; BAZ2B block: -30%; L3MBTL1 inh: -6%; HP1b binding inh: 33%

How did CCCCN1CCCC[C@H]1C(=O)Nc1c(C)cccc1C do in these assays?
Sfp PPTase inh: 19%; G9a block: 8%[59 µM]

How did COc1cc(/C=C2/C(=N)N3C(c4ccccc4)=CSC3=NC2=O)ccc1OCC(=O)O do in these assays?
JMJD2A Tudor inh: inconclusive; Sfp PPTase inh: 8%; BAZ2B block: 50µM*; HP1b binding inh: -31%

What do the screens show for `CCOC(=O)c1cc(-c2ccccc2)n(-c2cccc(C(=O)Nc3ccc(F)c(F)c3)c2)c1C`?
JMJD2A Tudor inh: -36%; G9a block: inconclusive; BAZ2B block: inconclusive; HP1b binding inh: -16%

How did CCc1nnc(NS(=O)(=O)c2ccc(N/C=C\C(=O)c3cccc(OC)c3)cc2)s1 do in these assays?
JMJD2A Tudor inh: -13%; Sfp PPTase inh: 16%; G9a block: 50µM*; BAZ2B block: -38%; L3MBTL1 inh: -3%; HP1b binding inh: 29%

How did COc1ccc(N=c2scc(-c3ccc(OC)cc3)n2CCO)cc1 do in these assays?
JMJD2A Tudor inh: inconclusive; Sfp PPTase inh: 9%; G9a block: inconclusive; BAZ2B block: 32µM*; L3MBTL1 inh: -27%; HP1b binding inh: inconclusive

Results for NS(=O)(=O)c1ccc(CCNC(=O)CCCCCNc2nc(=S)[nH]c3ccccc23)cc1 ?
Sfp PPTase inh: 4%; G9a block: 50µM*; BAZ2B block: 1%; L3MBTL1 inh: inconclusive

How did CCCCC[C@]12Cc3cc(OC)c(OC)cc3[C@H](O1)c1c(cc(C)oc1=O)O2 do in these assays?
Sfp PPTase inh: 16%; G9a block: -4%[2.33 µM]; BAZ2B block: 4%[22.9 µM]

What do the screens show for `Cc1ccc(Oc2nc3ccccn3c(=O)c2/C=C(\C#N)c2nc3ccccc3s2)c(C)c1`?
JMJD2A Tudor inh: 2%; G9a block: 2.5µM*; BAZ2B block: -2%; HP1b binding inh: 55%

Results for COc1cc(NS(=O)(=O)c2ccc(N/C=C(\C#N)c3nc4cc(Cl)ccc4o3)cc2)nc(OC)n1 ?
JMJD2A Tudor inh: inconclusive; Sfp PPTase inh: 0%; G9a block: -7%[59 µM]; BAZ2B block: -39%; HP1b binding inh: 16%

How did CC(C)C[C@@H](CC(=O)N[C@@H](CCC(=O)O)CC(=O)O)NC(=O)[C@@H]1CCCC[C@H]1NC(=O)C[C@H](CCCN)NC(=O)C[C@H](Cc1c[nH]c2ccccc12)NC(=O)[C@@H]1CNCC[C@H]1N do in these assays?
Sfp PPTase inh: -12%

Results for COc1ccc(-n2nnnc2Sc2ccc(S(=O)(=O)N3CCOCC3)cn2)cc1 ?
JMJD2A Tudor inh: 22µM*; Sfp PPTase inh: 45µM*; G9a block: 1.8µM*; BAZ2B block: -2%; L3MBTL1 inh: -2%; HP1b binding inh: inconclusive

Results for COc1ccc(CNC(=O)CSc2ncc3c(n2)-c2cc(Cl)ccc2N(Cc2ccccc2)S3(=O)=O)cc1OC ?
JMJD2A Tudor inh: -15%; G9a block: -7%[59 µM]; BAZ2B block: -9%; HP1b binding inh: 33%

What do the screens show for `COc1ccc(N2CCN(c3cc(C)c4cccc(C)c4n3)CC2)cc1`?
JMJD2A Tudor inh: 22µM*; Sfp PPTase inh: 1%; G9a block: 13µM*; BAZ2B block: inconclusive; L3MBTL1 inh: -20%; HP1b binding inh: inconclusive

How did CCOc1ccc(-n2c(=O)c3c(C)c(C)sc3n(CC(=O)c3ccccc3)c2=O)cc1 do in these assays?
JMJD2A Tudor inh: -5%; G9a block: -3%[59 µM]; BAZ2B block: 11%; HP1b binding inh: 56%

Results for COc1ccc(OC)c(N(C(=O)c2snc(C(N)=O)c2N)C(C(=O)NCc2ccccc2)c2ccc(O)cc2)c1 (configuration not stated) ?
JMJD2A Tudor inh: -24%; Sfp PPTase inh: 5%; G9a block: -40%; BAZ2B block: -21%; HP1b binding inh: -8%
